Source: PubChem
Most compounds without a hit are left out; they make up all but 3.5% or so of the library.
mHTT-CaM PPI inh: mHTT-calmodulin interaction abrogation; P42858; AlphaScreen His-mHTT/GST-CaM binding, luminescence; inhibition, % at 15 µM; actives 3.6% (n = 190,000); AID 1671202;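 note: 0% = both proteins with DMSO and 100% = one protein alone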
Pf apPOL inh: Pf-apPOL DNA polymerase inhibition; Recombinant Pf-apPOL, molecular beacon fluorescence, 1.5 h; inhibition, % at 10 µM; actives 0.25% (n = 210,000)
The depositor's hits bear a star; i = inactive; nt = no result given; + = active, no number. Cut-off read from the data, not from the text of the source: active = inhibition above about 50%; inactive = the rest.

SMILES	mHTT-CaM PPI inh	Pf apPOL inh
COc1ccc(-c2c(C)c3cc(OCC(=O)OC(C)C)ccc3oc2=O)cc1OC	2	-8
COc1cc(Cl)c(NC(=O)C2CC(=O)N(c3cccc(NC(C)=O)c3)C2)c(OC)c1 (centres undefined)	16	-3
COc1ccc(-c2cc3n(n2)CCCN(Cc2ccccc2C)C3)cc1OC	73*	2
O=c1[nH]c(-c2ccc(F)cc2)cn1-c1ccc(Br)cc1	6	0
COC(=O)c1ccc(NC(=O)C2CC(=O)N(CCc3c[nH]c4ccc(F)cc34)C2)cc1 (centres undefined)	59*	2
CCC1CN(C(=O)NCCC(C)C)c2ccccc2O1 (centres undefined)	-21	0
O=C(CC1(O)C(=O)Nc2ccccc21)c1ccc2c(c1)CCCC2 (centres undefined)	12	-6
O=C1C(=O)N(Cc2ccc(F)cc2)c2ccccc21	45	0
Cc1ccc(N2C=C(C(=O)N3CCCCC3)S(=O)(=O)c3ccccc32)cc1	2	-1
COc1ccccc1C1CC(c2ccccc2F)=NN1C(=O)CN1CCCCC1 (centres undefined)	26	-3
O=C(c1cccc(Cl)c1)N1CCC(C(=O)N2CCN(Cc3ccccc3)CC2)CC1	10	0
Cn1nc(COCc2ccccc2)c2c1CCN(S(=O)(=O)c1ccc(F)cc1)C2	30	2
O=[N+]([O-])c1cccc(/C=C/c2nc(C=Nc3ccccc3)c(O)o2)c1	-2	1
O=C(O)C1CSC(c2ccccc2C(F)(F)F)N1 (centres undefined)	2	-6
CCOc1ccc(C2OC(=O)Cc3cc(OCC)c(OCC)cc32)cc1OCC (centres undefined)	7	0
C1=CC2CC1CC21COC(c2ccc3oc4ccccc4c3c2)OC1 (centres undefined)	-17	nt
O=C(c1cc2cn(C3CCCC3)cc2s1)N1CCN(C2CCCCC2)CC1	73*	9
COc1cccc(NC(=O)c2cc(Br)ccc2OC)c1	-6	-1
CCN(CC)C(=O)C1CC(c2ccccc2F)=NO1 (centres undefined)	2	-8
COc1ccccc1C(=O)N1CCc2c(c(C(=O)NCc3ccc(Cl)cc3)nn2C)C1	80*	4
O=C(CCn1ccc(=O)[nH]c1=O)N1CCCC(c2nnc(-c3ccccc3F)s2)C1 (centres undefined)	-12	-6
O=C(Cc1ccccc1)N1CCCCC1c1nncn1CC1CC1 (centres undefined)	-8	1
CCN1c2cc(C)ccc2-n2cccc2C12CCN(C(=O)NC1CCCC1)CC2	72*	-6
COc1ccc(-c2ccc[nH]2)cc1	62*	-31
O=C(CN1CCN(CC(=O)Nc2ccccc2F)CC1)Nc1ccc2c(c1)OCO2	0	-1
SMILES	mHTT-CaM PPI inh	Pf apPOL inh
O=C(CSc1ccccn1)c1ccc2c(c1)OCO2	-8	-2
CC=CC(=O)Oc1cc(C)[nH]c(=O)c1[N+](=O)[O-]	21	4
CCC(CC)N1CCN(C(=O)c2ccc3[nH]c4c(c3c2)CN(C(C)=O)CC4)CC1	38	-5
Cc1cc(C)cc(-n2ccnc(NC(=O)c3ccccn3)c2=O)c1	74*	-16
O=C(Cn1ccc2sccc2c1=O)Nc1ccc(OC(F)(F)F)cc1	-4	-2
COc1ccc(N2CCN(S(=O)(=O)CCCNC(=O)c3ccc(=O)[nH]c3)CC2)cc1	-4	2
N/C(=N\OC(=O)Oc1ccccc1)c1ccccn1	+	-3
CC(Cl)C(=O)Nc1c(Cc2ccccc2)nc2ccccn12 (centres undefined)	44	72*
Cc1onc(-c2ccccc2Cl)c1-c1nc(-c2cccnc2)no1	-7	-3
O=C(Nc1ccc2c(c1)OCO2)C1CCN(c2cncnc2N2CCCCC2)CC1	29	5
CN(Cc1ccccc1)S(=O)(=O)c1cc(C(=O)Nc2ccc(F)c(F)c2)ccc1F	-1	27
O=C(NCc1cc(F)cc(F)c1)C1CCN(c2cncnc2N2CCCCC2)CC1	7	6
O=C(NCCc1ccccc1)c1cnn2c(C(F)(F)F)cc(-c3ccco3)nc12	-11	-6
Cc1ccc(-c2nc(S(=O)(=O)c3ccc(C)cc3)c(NCc3ccco3)o2)cc1	-2	0
N#CC1=C(N)Oc2n[nH]c(-c3ccccn3)c2C1c1ccncc1 (centres undefined)	53*	13
O=[N+]([O-])c1ccc(O)c(N=Cc2sc3ccccc3c2O)c1	43	-5
O=C1OCCN1C(=O)[C@H]1[C@H](c2ccccc2)C(c2ccc(F)cc2)=NN1c1ccc(Br)cc1	31	-1
O=C1N=C(N2CCOCC2)S/C1=C\c1cccs1	-5	6
Cn1cccc1C(=O)N1CCC(c2nc(-c3ccccc3)no2)C1 (centres undefined)	32	-6
Cc1c(Cc2ccccc2)sc(NC(=O)C(F)(F)F)c1C(N)=O	16	1
Cn1cnnc1SCC(=O)c1cccs1	-5	98*
CC(=O)NC(c1ccco1)c1cc([N+](=O)[O-])c2cccnc2c1O (centres undefined)	100*	-5
CC1CCCN(S(=O)(=O)c2ccc(C(=O)Nc3nc(-c4ccccn4)cs3)cc2)C1 (centres undefined)	100*	-1
O=C1/C(=C/c2ccc([N+](=O)[O-])cc2)C=C(c2ccccc2)N1c1ccc(F)cc1	18	0
COc1ccccc1-c1cc2c(c3c1ccn3C)C1CCC2O1 (centres undefined)	23	-1
SMILES	mHTT-CaM PPI inh	Pf apPOL inh
O=C(Nc1nc(-c2ccccn2)cs1)c1cc2cc([N+](=O)[O-])ccc2s1	23	-28
COc1ccccc1C1CC(c2ccc(Br)cc2)Nc2nnnn21 (centres undefined)	-1	2
CN(C)c1cccc(C(=O)N2CCC(CCOCc3ccc(F)cc3)CC2)c1	60*	-5
CC(=O)N1CCC2(CC1)N=C(c1cc(Cl)ccc1O)CC(c1ccc(F)cc1)N2 (centres undefined)	100*	-3
COc1cc([N+](=O)[O-])cc(C=NCCCNC(=O)/C=N/O)c1O	i	21
O=C(CC(c1ccccc1)c1ccccc1)NCCn1nc(-c2ccc(F)cc2)ccc1=O	95*	-13
Cc1cc(C)cc(NC(=O)N2CCC(n3cnc4c(C)cccc4c3=O)CC2)c1	2	2
COc1cc(/C=C(\C#N)c2nc3ccccc3[nH]2)cc2c1OCO2	69*	-4
Cc1ccc(C(=O)N2N=C(c3ccc(Cl)cc3)CC2(O)C(F)(F)F)cc1 (centres undefined)	35	-4
Cc1ccc(-c2csc(Nc3ccccc3)n2)cc1	61*	0
O=[N+]([O-])c1ccc(O)c(C2Oc3ccccc3C3CC(c4cccs4)=NN32)c1 (centres undefined)	62*	3
N#C/C(=C\c1ccc2c(c1)OCO2)c1[nH]nc(N)c1C#N	20	-3
COC(=O)c1ccccc1NC(=O)c1cc(-c2cccs2)n(C2CCS(=O)(=O)C2)n1 (centres undefined)	-9	-5
Cc1cccc(C(=O)N2CCC(=O)N([C@H](COCc3cccc(C(F)(F)F)c3)Cc3ccccc3)CC2)c1	99*	-7
O=C(Nc1cc(Cl)ccc1O)c1cc2n(n1)C(C(F)(F)F)CC(c1ccc(Cl)cc1)N2 (centres undefined)	89*	-3
CCN(CCC#N)c1ccccc1	-4	-4
NC(=O)C1CCN(S(=O)(=O)c2cc(C(=O)Nc3ccc(Cl)c(Cl)c3)ccc2F)CC1	35	-8
COc1cc(C2C(C#N)=C(N)Oc3n[nH]c(C(F)(F)F)c32)cc(OC)c1OC (centres undefined)	7	0
Cc1csc(NC(=O)c2ccc(N3CCCC3)nn2)n1	72*	-4
